Measured values from the supplement of paper PMC12340641.
Structures can show the parent of a compound that is named as a salt.

Assays:
[1] = target: IKZF1 (dCK*-IKZF1 fusion in HEK293FT) (UniProt Q13422); assay: inhibition of IKZF1 HTRF signal (DMSO = 0%, pomalidomide 10 uM = 100%); higher = lower IKZF1 protein level; conditions: compound concentration: 5 uM, overnight (~20 h)
How it was run: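 Values are percent inhibition of IKZF1 signal, normalised plate by plate against vehicle and a reference degrader. HEK293FT cells stably expressing an IKZF1 fusion were seeded at 2000 per well in 384-well plates and exposed to 5 μM compound in single wells overnight at 37 °C. After 30 min lysis at room temperature, lysates were incubated overnight with a commercial HTRF total-IKZF1 antibody kit, and the background-subtracted 665/620 nm time-resolved FRET ratio was read. On each plate, vehicle was set at 0% and the reference degrader at 100%.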

HEK293FT dCK*-only = assay: relative growth in counter assay (no AraC = 100%, AraC + DMSO = 0%); higher = more growth rescue independent of IKZF1; conditions: compound concentration: 5 uM; AraC concentration: 0.3 uM; overnight pretreatment + 4 days AraC
How it was run: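 This counter assay used HEK293FT cells expressing only an engineered kinase construct, seeded at 300 per well in 384-well plates. Compound was added at 5 μM 2 h after seeding, and after overnight at 37 °C the cells received a nucleoside suicide substrate at 0.3 μM plus medium for 4 days. On day 5, nuclei stained with Hoechst 33342 were counted by imaging, and relative growth was normalised per plate; wells without suicide substrate were set at 100% and wells with substrate plus vehicle at 0%.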

HEK293FT dCK*-IKZF1 = assay: relative growth recovery (pomalidomide 10 uM = 100%, DMSO = 0%); higher = more growth rescue (IKZF1 fusion degradation); conditions: compound concentration: 5 uM; AraC concentration: 0.3 uM; overnight pretreatment + 4 days AraC
How it was run: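 HEK293FT cells stably expressing an engineered deoxycytidine kinase–IKZF1 fusion were seeded at 300 per well in 384-well plates and given 5 μM compound 2 h later. After overnight incubation at 37 °C, a nucleoside suicide substrate at 0.3 μM was added with medium for 4 days, and on day 5 Hoechst 33342-stained nuclei were counted by whole-well imaging. Growth recovery was normalised per plate between a reference degrader and vehicle, set to 100% and 0% respectively, and the values are means of duplicates run on different days.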

Chain of IKZF1 (dCK*-IKZF1 fusion in HEK293FT) (Q13422 whole entry, looked up, the tested form may be a part): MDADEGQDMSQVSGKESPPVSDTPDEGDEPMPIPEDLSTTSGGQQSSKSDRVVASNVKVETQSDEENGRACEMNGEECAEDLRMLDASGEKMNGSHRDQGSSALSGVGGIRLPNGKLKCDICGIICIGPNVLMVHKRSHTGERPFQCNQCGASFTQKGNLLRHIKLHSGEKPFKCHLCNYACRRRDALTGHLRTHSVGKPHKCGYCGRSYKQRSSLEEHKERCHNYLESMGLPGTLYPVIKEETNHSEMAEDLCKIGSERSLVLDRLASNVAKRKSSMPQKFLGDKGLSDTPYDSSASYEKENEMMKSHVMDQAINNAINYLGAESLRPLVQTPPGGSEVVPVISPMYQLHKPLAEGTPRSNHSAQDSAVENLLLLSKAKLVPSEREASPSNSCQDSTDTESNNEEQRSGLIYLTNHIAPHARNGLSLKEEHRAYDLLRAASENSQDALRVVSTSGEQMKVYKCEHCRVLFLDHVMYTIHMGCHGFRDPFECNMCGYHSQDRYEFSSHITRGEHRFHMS

Row | Compound | inhibition of IKZF1 HTRF signal [1] | relative growth in counter assay (HEK293FT dCK*-only) | relative growth recovery (HEK293FT dCK*-IKZF1)
1 | NC(=O)N/N=C/c1ccc(Oc2ccc(F)cc2)cc1 | -35% | 2.45% | -1.07%
2 | O=C(O)c1ccc(/C=C2/SC(=S)N(c3cccc(C(F)(F)F)c3)C2=O)cc1 | -26.9% | -1.87% | -0.07%
3 | COc1ccccc1Oc1c(NS(=O)(=O)c2ccc(C)cn2)nc(-c2ccncc2)nc1OC [Avosentan] | -39.7% | -4.67% | -1.19%
4 | O=C(c1cc(S(=O)(=O)Nc2ccccc2F)c(F)cc1Cl)N1CCN2CCC[C@@H]2C1 | -26% | -1.66% | -3.52%
5 | C=C1C(=O)O[C@H]2[C@H]1CC/C(C)=C/CC[C@@]1(C)O[C@@H]21 [parthenolide] | -47.4% | -33% | -10.5%
6 | Cc1ccccc1N=Nc1ccc(N=Nc2c(O)ccc3ccccc23)c(C)c1 [Solvent Red 24] | 13.9% | -1.17% | -0.495%
7 | CCN(CCCCCOCC(=O)N[C@H](C(=O)N1C[C@H](O)C[C@H]1C(=O)N[C@@H](C)c1ccc(-c2scnc2C)cc1)C(C)(C)C)CCOc1ccc(C(=O)c2c(-c3ccc(O)cc3)sc3cc(O)ccc23)cc1 | 3.72% | 13.8% | 11%
8 | COc1c(C)c2c(c(O)c1C/C=C(\C)CCC(=O)O)C(=O)OC2 | -27.2% | -31.1% | -11.7%
9 | C/C(=N/Nc1nnc2c(n1)[nH]c1c(C)cccc12)c1ccccn1 | 45.9% | -33% | -12.6%
10 | C[n+]1c2cc(N)ccc2cc2ccc(N)cc21.Nc1ccc2cc3ccc(N)cc3nc2c1 [Acriflavine hydrochloride] | 6.76% | -35.7% | -14%
11 | Nc1ccc(-c2nc3ccc(-c4nc5ccc(N)cc5[nH]4)cc3[nH]2)cc1 | 1.33% | -6.2% | -2.58%
12 | CC(CCc1ccc(O)cc1)NCCc1ccc(O)c(O)c1 (centres undefined) [Dobutamine (hydrochloride)] | -39.6% | -8.05% | -1.22%
13 | Cc1nc(Nc2ncc(C(=O)Nc3c(C)cccc3Cl)s2)cc(N2CCN(CCO)CC2)n1 [Dasatinib] | -54.9% | -29% | -7.9%
14 | CCOC(=O)C1=C(C)NC(C)=C(C(=O)OC)C1c1cccc([N+](=O)[O-])c1 (centres undefined) | -32.3% | -1.02% | 2.87%
15 | O=C(CSc1nnc2c(n1)[nH]c1ccccc12)Nc1ccc(Cl)cn1 | 4.2% | -5.82% | 1.11%
16 | CCCCCCc1ccc(O)cc1O | -30.8% | 4.87% | 2.99%
17 | Cc1cc2nc3ccc(N(C)C)cc3[s+]c2cc1N | -22.7% | -34.5% | -13.5%
18 | COC(=O)C1=C(C)NC(C)=C(C(=O)OC)C1c1ccccc1[N+](=O)[O-] | -23.7% | -4.16% | -3.38%
19 | COc1cc(CN(CCN)C(=O)c2cccs2)ccc1OCc1ccccc1 | -24.8% | 7.03% | 0.355%
20 | CN1CCC[C@@H]1CCO[C@](C)(c1ccccc1)c1ccc(Cl)cc1 | -21.3% | 6.03% | -3.56%
21 | c1ccc2c(c1)CCC[C@H]2Nc1nc2ccccc2[nH]1 | -34.6% | -1.81% | -0.405%
22 | COc1c(C/C=C(\C)CCC(=O)O)c(O)c2c(O)occ2c1C [Mycophenolic Acid] | 14.9% | -30.9% | -9.99%
23 | CCOC(=O)Nc1nc2ccccc2[nH]1 | -22.3% | 2.38% | -1.88%

Row | Compound | inhibition of IKZF1 HTRF signal [1] | relative growth in counter assay (HEK293FT dCK*-only) | relative growth recovery (HEK293FT dCK*-IKZF1)
24 | C=C1/C(=C\C=C2/CCC[C@]3(C)[C@@H]([C@H](C)/C=C/C=C/C(O)(CC)CC)CC[C@@H]23)C[C@@H](O)C[C@@H]1O [Seocalcitol] | -23.4% | 14.2% | 6.88%
25 | O=C(Nc1nc(-c2cc(Cl)cs2)c(N2CCN(C3CCCCC3)CC2)s1)c1cnc(N2CCC(C(=O)O)CC2)c(Cl)c1 [Avatrombopag] | -35.6% | -3.51% | 1.31%
26 | CC(C)CCN1c2nc(Nc3cc(F)c(O)c(F)c3)ncc2N(C)C(=O)C1C (centres undefined) | -50.7% | -32.3% | -11.3%
27 | O=c1oc2c(O)c(O)cc3c(=O)oc4c(O)c(O)cc1c4c23 | 5.6% | -6.38% | -3%
28 | Cn1c(=O)n(-c2ccc(C(C)(C)C#N)cc2)c2c3cc(-c4cnc5ccccc5c4)ccc3ncc21 [Dactolisib (BEZ235, NVP-BEZ235)] | 46.7% | -20.5% | -7.88%
29 | CN(C)c1ccc(/C=C2\C(=O)Nc3ccccc32)cc1 | -36.5% | -9.78% | 2.52%
30 | CSc1ccc2c(c1)C(N1CCN(C)CC1)Cc1ccccc1S2 (centres undefined) | -34.7% | -1.22% | -1.56%
31 | N#Cc1ccc(O[C@H]2CC[C@H](NC(=O)c3ccc(N4CCC(CN5CCN(c6cc7c(cc6F)C(=O)N(C6CCC(=O)NC6=O)C7=O)CC5)CC4)nn3)CC2)cc1Cl (some centres undefined) | -5.24% | 6.3% | -0.69%
32 | Nc1ccc2ncnc(NCCc3ccc(Oc4ccccc4)cc3)c2c1 | 20.9% | -8.23% | -2.79%
33 | COc1ccc(CN2C(=O)C(=O)c3cc(OC(F)(F)F)ccc32)cc1 | -14.2% | -33.6% | -11.5%
34 | COCCOC(=O)C1=C(C)NC(C)=C(C(=O)OC(C)C)C1c1cccc([N+](=O)[O-])c1 (centres undefined) | -29.4% | -11.4% | 6.1%
35 | CCSc1ccc2c(c1)N(CCCN1CCN(C)CC1)c1ccccc1S2 [thiethylperazine] | 24.1% | -4.22% | 1.55%
36 | Fc1ccc(CNc2ncnc3ccc(F)cc23)cc1 [spautin-1] | 8.67% | -2.11% | 5.96%
37 | CC[N+](C)(CC)CCC[n+]1c(-c2ccccc2)c2cc(N)ccc2c2ccc(N)cc21 [propidium-iodide] | 58.8% | -10.7% | -3.16%
38 | COc1cc(C(=O)NS(=O)(=O)c2ccccc2C)ccc1Cc1cn(C)c2ccc(NC(=O)OC3CCCC3)cc12 [Zafirlukast (Accolate)] | -6.19% | 0.38% | 0.805%
39 | Nc1ncn([C@H]2C[C@H](O)[C@@H](CO)O2)c(=O)n1 [Decitabine] | 12% | -31.4% | -11.4%
40 | CCc1c2c(nc3ccc(OC(=O)N4CCC(N5CCCCC5)CC4)cc13)-c1cc3c(c(=O)n1C2)COC(=O)[C@]3(O)CC [Irinotecan HCl] | -17.6% | -35.4% | -15.1%
41 | CC(C)(C)c1cc(O)c(C(C)(C)C)cc1O | -31.7% | -0.82% | -0.575%
42 | CC1CC(OC(=O)C(O)c2ccccc2)CC(C)(C)C1 (centres undefined) | -11.2% | 0.99% | -2.85%
43 | C[C@@H]1CC(=O)c2c(ccc3c2C(=O)c2cccc(O)c2C3=O)C1 [ochromycinone] | 14.5% | 6.7% | -2.08%
44 | O=c1c(O)c(-c2ccc(O)c(O)c2)oc2cc(O)cc(O)c12 [quercetin] | -26.2% | -7.53% | -2.98%
45 | Nc1ccc(/N=N/c2ccccc2)c(N)n1 | -28.9% | -3.22% | -1.03%
46 | C/C(=N\NC(=S)N1CCC1)c1ccccn1 | -11.1% | -34.6% | -12.9%

Row | Compound | inhibition of IKZF1 HTRF signal [1] | relative growth in counter assay (HEK293FT dCK*-only) | relative growth recovery (HEK293FT dCK*-IKZF1)
47 | Cc1cc(C2CCCCC2)n(O)c(=O)c1 [Ciclopirox] | 24.4% | -31.2% | -11.9%
48 | CCCCC1OC(=O)c2ccccc21 (centres undefined) [Butylphthalide] | -30.6% | 1.67% | 1.08%
49 | O=C(/C=C/c1ccc2ccccc2n1)c1ccncc1 | -36.5% | -35.1% | -15%
50 | O=C1NC(=O)/C(=C/c2ccc(-c3ccc(F)cc3O)o2)S1 | -15.8% | -7.95% | -0.795%
51 | CC(C)/N=c1/cc2n(-c3ccc(Cl)cc3)c3ccccc3nc-2cc1Nc1ccc(Cl)cc1 [Clofazimine] | 6.09% | 3.02% | -0.03%
52 | CCCC(=O)C1CCN(c2ncnc3c2CN(C(=O)c2ccc(-c4ccccc4)cc2)CC3)CC1 | -10.8% | 18% | 4.94%
53 | Cc1ncsc1-c1ccc(CNC(=O)[C@@H]2C[C@@H](O)CN2C(=O)[C@@H](NC(=O)COCCOCCOCCOc2ccc(-c3ccc4ncnc(Nc5ccc(OCc6cccc(F)c6)c(Cl)c5)c4c3)cc2)C(C)(C)C)cc1 | 13.3% | 18% | 4.09%
54 | CCN(CC)CCNc1ccc(CO)c2sc3ccccc3c(=O)c12 [Hycanthone] | -30.4% | -31.9% | -12.3%
55 | CN(C)CCC=C1c2ccccc2CCc2ccccc21 | 8.98% | -1.73% | 0.57%
56 | CNC[C@H](O)c1ccc(O)c(O)c1 | -26.9% | -15.6% | -7%
57 | CC(=O)Nc1cccc(Nc2ncnc(N3CCC(OCc4ccc(OC(F)(F)F)cc4)CC3)n2)c1C | 4.12% | -5.23% | 1.55%
58 | Clc1ccc(COC(Cn2ccnc2)c2ccc(Cl)cc2Cl)cc1 (centres undefined) [Econazole Nitrate] | -40.1% | 3.6% | 4.02%
59 | Clc1ccc2c(N3CCN(CCCN4CCN(c5ccnc6cc(Cl)ccc56)CC4)CC3)ccnc2c1 | 17% | 3.87% | -1.17%
60 | Nc1ncnc2c1c(-c1cnc3[nH]ccc3c1)nn2C1CCCC1 | -13.8% | -33.6% | -11.3%
61 | Nc1ccc(S(=O)(=O)Nc2ncccn2)cc1 | -27.2% | -9.24% | 2.56%
62 | Clc1cccc(Cl)c1CSc1nnc(-c2cnccn2)s1 [yoda-1] | 3.26% | -3.89% | -4.05%
63 | CCCSc1ccc2[nH]c(NC(=O)OC)nc2c1 [Albendazole] | 3.53% | 6.7% | -0.675%
64 | CCN(CC)CCCN(c1ccccc1)C1Cc2ccccc2C1 [aprindine] | 2.2% | 4.05% | 1.23%
65 | COC(=O)C1=C(C)NC(C)=C(C(=O)OC(C)(C)CN(C)CCC(c2ccccc2)c2ccccc2)C1c1cccc([N+](=O)[O-])c1 (centres undefined) [lercanidipine] | -5.35% | -6.01% | 1.64%
66 | COC(=O)c1c(C)[nH]c(C)c1C(=O)c1ccccc1Cc1ccccc1 | -37.4% | 36.9% | 66.8%
67 | CO[C@H]1O[C@@H]2O[C@@]3(C)CC[C@H]4[C@H](C)CC[C@@H]([C@H]1C)[C@@]24OO3 [Artemether] | -2.04% | -7.46% | -4.6%
68 | CC1=C(/C=C/C(C)=C/C=C/C(C)=C/C(=O)Nc2ccc(O)cc2)C(C)(C)CCC1 [Fenretinide] | -30.4% | -13.7% | -1.99%
